Out of some 310,000 compounds screened, about 3,600 (1.2%) were called active.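 Rule for the calls: active = ratio plate-corrected score three or more library SD toward inhibition, starting fluorescence score within five deviations; inactive = the rest.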 The sample as a whole holds a higher share of actives than the screen did.
These compounds were tested against Anoctamin-1 (Mus musculus) (UniProt Q8BHY3) (assay: blockers of mouse ANO1 Ca-activated Cl channel – cell-based, HTS, primary screen (AID 588511;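 for normalized B-score (activity score, 25-100; higher = stronger inhibition): score derived from kinetic fluorescence span divided by baseline fluorescence per well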)). Details: HEK293 TMEM16A/YFP iodide influx fluorescence, ionomycin; at 10 µM.
Anoctamin-1 (Mus musculus), sequence (Q8BHY3 whole entry, looked up): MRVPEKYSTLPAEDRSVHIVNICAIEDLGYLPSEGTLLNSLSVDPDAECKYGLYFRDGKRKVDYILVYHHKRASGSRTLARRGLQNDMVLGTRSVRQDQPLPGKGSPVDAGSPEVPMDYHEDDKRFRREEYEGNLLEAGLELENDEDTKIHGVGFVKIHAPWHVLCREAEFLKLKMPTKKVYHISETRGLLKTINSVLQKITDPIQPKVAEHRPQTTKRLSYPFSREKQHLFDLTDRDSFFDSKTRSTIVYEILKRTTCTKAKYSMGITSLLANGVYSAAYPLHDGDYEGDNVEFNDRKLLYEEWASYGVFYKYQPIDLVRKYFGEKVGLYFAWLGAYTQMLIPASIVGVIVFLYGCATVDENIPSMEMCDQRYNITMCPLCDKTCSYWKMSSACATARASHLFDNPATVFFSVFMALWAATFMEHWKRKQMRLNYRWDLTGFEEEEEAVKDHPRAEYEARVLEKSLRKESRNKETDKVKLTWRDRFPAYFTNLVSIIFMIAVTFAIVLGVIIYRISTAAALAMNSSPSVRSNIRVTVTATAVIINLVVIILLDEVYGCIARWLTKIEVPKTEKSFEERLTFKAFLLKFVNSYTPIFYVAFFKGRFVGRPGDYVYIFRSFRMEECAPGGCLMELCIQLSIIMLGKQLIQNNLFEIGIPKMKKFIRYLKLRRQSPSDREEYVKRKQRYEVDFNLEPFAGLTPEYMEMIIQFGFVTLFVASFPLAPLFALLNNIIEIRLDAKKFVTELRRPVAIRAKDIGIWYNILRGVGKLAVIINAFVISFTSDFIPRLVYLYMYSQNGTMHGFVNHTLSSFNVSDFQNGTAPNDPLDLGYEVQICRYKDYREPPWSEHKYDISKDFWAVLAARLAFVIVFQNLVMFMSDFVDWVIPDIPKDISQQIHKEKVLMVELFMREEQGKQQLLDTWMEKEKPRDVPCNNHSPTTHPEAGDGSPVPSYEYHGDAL
COc1ccccc1CNC(=O)CSc1nc(=O)n(Cc2ccncc2)c2c1CCC2 was tested, and the normalized B-score (activity score, 25-100; higher = stronger inhibition) was “inactive”.
Cn1c(CN2CCOCC2)nc2cc(NC(=O)c3ccc(Cl)cc3)ccc21 was tested, and the normalized B-score (activity score, 25-100; higher = stronger inhibition) was 100 (active).
Cc1oc(-c2ccccc2F)nc1CS(=O)CC(=O)NCCN1CCCCC1C (stereo not given) was tested, and the normalized B-score (activity score, 25-100; higher = stronger inhibition) was “inactive”.
With Cc1cccc(C(=O)Nc2ccc(Oc3cnccn3)cc2)c1 the normalized B-score (activity score, 25-100; higher = stronger inhibition) was “inactive”.
With CC1CCCCC1NC(=O)c1cc(=O)[nH]c2ccccc12 (stereo not given) the normalized B-score (activity score, 25-100; higher = stronger inhibition) was “inactive”.
For COc1cc(NC(=O)c2ccccc2NS(=O)(=O)c2ccc(Cl)s2)cc(OC)c1, the normalized B-score (activity score, 25-100; higher = stronger inhibition) was 100 (active).
In the case of CC(=O)N(c1ccc2oc(=O)sc2c1)S(=O)(=O)c1ccc(C)cc1, the normalized B-score (activity score, 25-100; higher = stronger inhibition) is reported as “inactive”.
CC(=O)c1c(C)[nH]c(C(=O)COC(=O)c2cccc(S(=O)(=O)N(C)c3ccccc3)c2)c1C was tested, and the normalized B-score (activity score, 25-100; higher = stronger inhibition) was 100 (active).
For COc1ccc(-c2c(-c3ccc(OC)cc3O)nc(C)nc2C(F)(F)F)cc1, the normalized B-score (activity score, 25-100; higher = stronger inhibition) was “inactive”.
Fc1ccccc1CNC(=S)Nc1ccc(Cl)cc1 was tested, and the normalized B-score (activity score, 25-100; higher = stronger inhibition) was “inactive”.
For NC(=O)C1=C[C@@H](c2ccc3c(c2)OCO3)C[C@@H](OCCCCO)O1, the normalized B-score (activity score, 25-100; higher = stronger inhibition) was “inactive”.
With CS(=O)(=O)c1sc(C(=O)NC(=S)Nc2ccc(OC(F)(F)F)cc2)c2c1C=CCC2 the normalized B-score (activity score, 25-100; higher = stronger inhibition) was “inactive”.
With Cc1n[nH]c(=O)n1-c1ccc(Oc2ccccc2)cc1 the normalized B-score (activity score, 25-100; higher = stronger inhibition) was “inactive”.
For Cc1ccc(-c2nn(-c3ccc(F)cc3)cc2C(=O)NCC(c2cccs2)N2CCOCC2)cc1 (stereo not given), the normalized B-score (activity score, 25-100; higher = stronger inhibition) was “inactive”.
In the case of Nc1ccc(C(=O)OCC(=O)NC2CCS(=O)(=O)C2)cc1[N+](=O)[O-] (stereo not given), the normalized B-score (activity score, 25-100; higher = stronger inhibition) is reported as “inactive”.
COc1ccccc1-n1cnc2cc(NS(=O)(=O)c3ccccc3)ccc21 was tested, and the normalized B-score (activity score, 25-100; higher = stronger inhibition) was “inactive”.
COC(=O)c1ccc(CSc2ccccc2C)o1 was tested, and the normalized B-score (activity score, 25-100; higher = stronger inhibition) was “inactive”.
In the case of CN(C)c1cc(-c2ccc(F)cc2)oc(=O)c1Cl, the normalized B-score (activity score, 25-100; higher = stronger inhibition) is reported as “inactive”.
In the case of CCOC(=O)c1cc(NC(=O)c2cccnc2)ccn1, the normalized B-score (activity score, 25-100; higher = stronger inhibition) is reported as “inactive”.
With Cc1ccc(CN(N=Nc2nonc2N)c2nonc2N)c(C)c1 the normalized B-score (activity score, 25-100; higher = stronger inhibition) was 25 (active).
O=C(NCc1cccnc1)c1ccccc1NC(=O)c1c(F)cccc1F was tested, and the normalized B-score (activity score, 25-100; higher = stronger inhibition) was “inactive”.
CCC(CC)C(=O)Nc1c2c(nn1-c1ccc(C)cc1)CS(=O)(=O)C2 was tested, and the normalized B-score (activity score, 25-100; higher = stronger inhibition) was “inactive”.
For COc1ccc(Cc2nnc(SCC(=O)c3cccc([N+](=O)[O-])c3)n2C)cc1, the normalized B-score (activity score, 25-100; higher = stronger inhibition) was “inactive”.
In the case of COc1ccc(NC(=O)C2COc3ccccc3O2)cc1 (stereo not given), the normalized B-score (activity score, 25-100; higher = stronger inhibition) is reported as “inactive”.
For CCOC(=O)c1cc(=O)c2ccc(OCc3ccccc3)cc2o1, the normalized B-score (activity score, 25-100; higher = stronger inhibition) was “inactive”.
For CC(C)C(=O)Nc1cccc(NC(=S)NC(=O)C(c2ccccc2)c2ccccc2)c1, the normalized B-score (activity score, 25-100; higher = stronger inhibition) was “inactive”.
For CCc1cc2c(NC3CCCC3)ncnc2s1, the normalized B-score (activity score, 25-100; higher = stronger inhibition) was “inactive”.
With Cc1ccc(N)cc1-n1c(C)ccc1C the normalized B-score (activity score, 25-100; higher = stronger inhibition) was 100 (active).
For Cc1ccc(/C=N/NC(=O)C(NC(=O)c2ccccc2)c2n[nH]c(=O)c3ccccc23)cc1 (stereo not given), the normalized B-score (activity score, 25-100; higher = stronger inhibition) was “inactive”.
With Cc1cccc(NC(=O)CSc2nnc(CCCCCNC(=O)OC(C)(C)C)o2)c1C the normalized B-score (activity score, 25-100; higher = stronger inhibition) was “inactive”.
For CCOC(=O)c1cc(NC(=O)c2ccc(Cl)cc2)c(=O)oc1-c1ccccc1, the normalized B-score (activity score, 25-100; higher = stronger inhibition) was “inactive”.
O=C(NC(Nc1nc2ccc([N+](=O)[O-])cc2s1)(C(F)(F)F)C(F)(F)F)c1ccccc1 was tested, and the normalized B-score (activity score, 25-100; higher = stronger inhibition) was 100 (active).
With CN1C(CC(=O)Nc2ccc(Br)cc2)c2ccccc2CC1(C)C (stereo not given) the normalized B-score (activity score, 25-100; higher = stronger inhibition) was “inactive”.
O=C1CC(N2CCN(C(c3ccccc3)c3ccccc3)CC2)C(=O)N1 (stereo not given) was tested, and the normalized B-score (activity score, 25-100; higher = stronger inhibition) was “inactive”.
With Cc1ccc(-n2c(SCC(=O)NCCC3=CCCCC3)nc3n[nH]c(C)c3c2=N)cc1Cl the normalized B-score (activity score, 25-100; higher = stronger inhibition) was “inactive”.
In the case of CN(C)/C=N/c1cc(=O)n(C)c(=O)n1CC1CC1, the normalized B-score (activity score, 25-100; higher = stronger inhibition) is reported as “inactive”.
With COCCCNC(=O)c1ccc(CNS(=O)(=O)c2ccc(NC(C)=O)cc2)cc1 the normalized B-score (activity score, 25-100; higher = stronger inhibition) was “inactive”.
O=C(C1CCCO1)N1CCN(S(=O)(=O)c2ccc(Br)cc2)CC1 (stereo not given) was tested, and the normalized B-score (activity score, 25-100; higher = stronger inhibition) was “inactive”.
In the case of S=C(NCCCc1ccccc1)Nc1ccc(Br)cc1, the normalized B-score (activity score, 25-100; higher = stronger inhibition) is reported as 100 (active).
With CCCCNC(=O)c1ccccc1NC(=O)c1ccccc1N(C)S(C)(=O)=O the normalized B-score (activity score, 25-100; higher = stronger inhibition) was “inactive”.
In the case of CCOc1ccc2nc(NC(=O)c3cc([N+](=O)[O-])ccc3N3CCOCC3)sc2c1, the normalized B-score (activity score, 25-100; higher = stronger inhibition) is reported as “inactive”.
With CC1CCN(Cc2nc3c(c(=O)n(C)c(=O)n3C)n2CCc2ccccc2)CC1 the normalized B-score (activity score, 25-100; higher = stronger inhibition) was “inactive”.
O=C(Nc1cccc(S(=O)(=O)N2CCCCC2)c1)c1ccc2c(c1)OCO2 was tested, and the normalized B-score (activity score, 25-100; higher = stronger inhibition) was “inactive”.
With CN(C)S(=O)(=O)c1ccc(Oc2ccc(S(=O)(=O)N(C)C)cc2)cc1 the normalized B-score (activity score, 25-100; higher = stronger inhibition) was “inactive”.
For COc1cc(CC(=O)Nc2nc(-c3ccc(F)c(F)c3)cs2)cc(OC)c1OC, the normalized B-score (activity score, 25-100; higher = stronger inhibition) was 25 (active).
With COc1ccc(C(=O)CCc2ccccc2O)c(OC)c1 the normalized B-score (activity score, 25-100; higher = stronger inhibition) was “inactive”.
With COc1ccc(/C=C2\SC(=O)N(CCC(=O)NCCCn3ccnc3)C2=O)cc1 the normalized B-score (activity score, 25-100; higher = stronger inhibition) was “inactive”.
O=S(=O)(N1CCCCC1)N1CCNCC1 was tested, and the normalized B-score (activity score, 25-100; higher = stronger inhibition) was “inactive”.
With CC1CCN(S(=O)(=O)c2ccc3ncn(CC(=O)N(C)C4CCCCC4)c(=O)c3c2)CC1 the normalized B-score (activity score, 25-100; higher = stronger inhibition) was “inactive”.
CC(Oc1ccc2ccccc2c1)C(=O)NNC(=S)NC(=O)c1ccco1 (stereo not given) was tested, and the normalized B-score (activity score, 25-100; higher = stronger inhibition) was 100 (active).
CCOc1ccc(NC(=O)CCCCCN2C(=O)[C@@H]3Cc4ccccc4CN3C2=O)cc1 was tested, and the normalized B-score (activity score, 25-100; higher = stronger inhibition) was “inactive”.
CCN(CC)S(=O)(=O)c1ccc(N(C)Cc2cccc(OC)c2OC)nc1 was tested, and the normalized B-score (activity score, 25-100; higher = stronger inhibition) was 25 (active).
With CC(=O)N1c2ccc(S(=O)(=O)N3CCCC(C(=O)Nc4cccc(Cl)c4)C3)cc2CC1C (stereo not given) the normalized B-score (activity score, 25-100; higher = stronger inhibition) was “inactive”.
With COC(=O)c1cc(NC(=O)c2cc(C(C)(C)C)nn2Cc2cccc(C)c2)ccc1N1CCOCC1 the normalized B-score (activity score, 25-100; higher = stronger inhibition) was “inactive”.
COc1cc(Cl)c(C)cc1NC(=O)CN1CCCCCC1 was tested, and the normalized B-score (activity score, 25-100; higher = stronger inhibition) was “inactive”.
